Results from paper PMC4336329 (PLoS ONE, 2015).
Among all 310,000 compounds or so, about 14,000 (4.5%) showed an effect of 50% or more. Effects have a minus sign here. The sample holds strong results, similar compounds and a random draw of the others, so the mix is not that of the screen.

What follows are compounds tested against human ether-à-go-go-related gene (hERG) potassium channel (human, UniProt Q12809) (assay: primary screen, population patch clamp on CHO cells stably expressing hERG; higher = less effect of the substance).
Sequence of human ether-à-go-go-related gene (hERG) potassium channel (Q12809 whole entry, looked up): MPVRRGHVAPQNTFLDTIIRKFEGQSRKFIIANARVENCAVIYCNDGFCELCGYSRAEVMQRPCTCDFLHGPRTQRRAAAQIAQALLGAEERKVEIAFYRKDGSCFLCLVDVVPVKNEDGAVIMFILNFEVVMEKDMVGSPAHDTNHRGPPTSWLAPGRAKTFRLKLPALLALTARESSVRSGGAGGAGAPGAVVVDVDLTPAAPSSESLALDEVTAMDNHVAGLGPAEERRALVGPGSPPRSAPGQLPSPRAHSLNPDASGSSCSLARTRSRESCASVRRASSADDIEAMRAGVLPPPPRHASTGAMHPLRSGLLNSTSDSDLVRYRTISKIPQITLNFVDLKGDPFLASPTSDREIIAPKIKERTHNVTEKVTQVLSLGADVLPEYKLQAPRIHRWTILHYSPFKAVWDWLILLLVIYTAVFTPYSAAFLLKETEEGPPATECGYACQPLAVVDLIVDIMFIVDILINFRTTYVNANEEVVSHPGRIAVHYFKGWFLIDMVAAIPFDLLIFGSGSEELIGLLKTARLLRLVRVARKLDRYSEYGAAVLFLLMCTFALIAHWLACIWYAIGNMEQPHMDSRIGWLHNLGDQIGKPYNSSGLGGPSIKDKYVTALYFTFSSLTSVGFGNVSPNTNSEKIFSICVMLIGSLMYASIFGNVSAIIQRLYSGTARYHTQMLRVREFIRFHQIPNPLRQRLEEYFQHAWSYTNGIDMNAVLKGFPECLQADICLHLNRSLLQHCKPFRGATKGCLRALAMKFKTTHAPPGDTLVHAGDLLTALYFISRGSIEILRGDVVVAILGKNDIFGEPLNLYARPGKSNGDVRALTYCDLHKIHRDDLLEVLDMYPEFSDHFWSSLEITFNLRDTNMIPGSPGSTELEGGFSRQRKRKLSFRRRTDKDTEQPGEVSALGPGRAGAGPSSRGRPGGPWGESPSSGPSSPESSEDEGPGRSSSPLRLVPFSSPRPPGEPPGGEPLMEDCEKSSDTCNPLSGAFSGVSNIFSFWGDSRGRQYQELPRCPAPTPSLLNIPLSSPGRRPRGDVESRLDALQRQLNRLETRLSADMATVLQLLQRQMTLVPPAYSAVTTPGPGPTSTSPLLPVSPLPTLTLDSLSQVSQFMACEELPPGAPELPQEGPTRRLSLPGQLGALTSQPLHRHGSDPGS
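Note: peak tail current of the secondary pulse compared with the same well before compound.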

| Structure (SMILES) | hERG current change (%, negative = inhibition) at 10uM [%] |
| --- | --- |
| CC(C)c1cc(CN2CCN(C3CCCC3)C(CCO)C2)[nH]n1 (stereo not drawn) | -5.93 |
| COc1cc(OC)c(C(=O)NCCCn2ccnc2)cc1OC.Cl | 13 |
| COc1ccc(CCN(C)C/C=C/c2ccccc2)cc1OC | -64.6 |
| c1c(C2CCCCC2)n[nH]c1CN1CCCCC1 | -53.9 |
| CCCS(=O)(=O)N1CCC(C(=O)NCCc2ccccc2)CC1 | 1.42 |
| CCOc1ccc(CNc2ccc3c(c2)ncn3C)cc1 | -46.6 |
| O=C(O)C1CC=CCC1C(=O)Nc1cccc(C(=O)N2CCCCC2)c1 (stereo not drawn) | -5.25 |
| NC(=O)COC(=O)c1c2c(nc3ccccc13)CCCC2 | -53.3 |
| Cc1ccccc1C(=O)NNC(=O)Nc1ccccc1 | 11.6 |
| COc1cc2c(C(=O)O)c(C)n(C)c2cc1Br | 20.3 |
| COc1ccc(N(C(=O)c2snc(C(N)=O)c2N)C(C(=O)NC2CCCC2)c2cc(OC)ccc2OC)c(OC)c1 (stereo not drawn) | 20.9 |
| COc1ccc(CN(C)C(=O)Cc2ccc(S(=O)(=O)N3CCOCC3)s2)cc1OC | 7.58 |
| O=C(NCc1ccc(Cl)cc1)c1ccc(NC(=O)C2CCCO2)cc1 (stereo not drawn) | 13.2 |
| O=C(CCc1nc2sc3c(c2c(=O)[nH]1)CCCC3)N1CCN(c2ccccc2)CC1 | 2.7 |
| O=c1c2cc(F)ccc2[nH]c(=S)n1CCCN1CCOCC1 | -3.61 |
| CC(C)C(NS(=O)(=O)c1cccc2nsnc12)C(=O)NCc1ccc2c(c1)OCO2 (stereo not drawn) | -18.7 |
| Cc1ccc(-c2nc(N)sc2C)cc1 | -16.9 |
| CCN(CC)C(=O)/C(=C/c1ccc2c(c1)OCO2)NC(=O)c1ccc(Br)cc1 | -70.5 |
| O=c1c2cc(N3CCOCC3)ccc2[nH]c(=S)n1Cc1ccco1 | -25.1 |
| CC(C)(C)C(=O)Nc1nc2c(s1)CN(Cc1ccccc1)CC2 | 14.2 |
| O=C(NCc1ccco1)c1cccc(S(=O)(=O)N2CCOCC2)c1 | -4.97 |

| Structure (SMILES) | hERG current change (%, negative = inhibition) at 10uM [%] |
| --- | --- |
| O=C(O)C(=O)O.O=[N+]([O-])c1ccc(S(=O)(=O)N(CCCN2CCOCC2)Cc2cccs2)cc1 | -70.6 |
| COc1ccc(C2c3c(ccc4ccccc34)Oc3ncn4nc(-c5ccco5)nc4c32)cc1OC (stereo not drawn) | -13.4 |
| CCC(C)NC(=O)c1cn(CCOC)c(=O)c2c1c1ccccc1n2C (stereo not drawn) | 20.4 |
| Cc1nn(-c2ccccc2)c2nc(-c3ccccc3)cc(C(=O)N3CCOCC3)c12 | -25.9 |
| O=C(CSc1cccc2cccnc12)N/N=C/c1cccc(O)c1 | 2.95 |
| CC1CN(C(=O)CS(=O)(=O)Cc2ccccc2)CC(C)O1 (stereo not drawn) | 17.1 |
| Cc1onc(-c2ccccc2Cl)c1C(=O)Nc1ccc(OCC(=O)N2CCOCC2)cc1 | -3.95 |
| CCOC(=O)N1CCN(c2ccc(C(=O)CC)cc2F)CC1 | -9.37 |
| COCCCNCC(O)COc1ccccc1F (stereo not drawn) | 5.58 |
| COc1ccc(NC(=S)N2CCN(CCN=CC3=C(O)CC(c4ccccc4)CC3=O)CC2)cc1 (stereo not drawn) | -45.7 |
| COc1ccc(CCNC(=O)C2CC3Cn4c(nc5ccccc54)C3N2C)cc1 (stereo not drawn) | -8.64 |
| O=S1(=O)N=C(N(CCO)/N=C/c2ccc(Cl)cc2)c2ccccc21 | 4.3 |
| CCOc1ccc(-n2c(-c3ccc(Br)cc3)c[n+]3c2CCCCC3)cc1.[Br-] | -77.7 |
| Cc1ccccc1-c1nc(CN2CCC(C(=O)NCc3cccs3)CC2)c(C)o1 | -70.5 |
| COc1cc(OC)cc(C(=O)N2CCC(C(=O)Nc3ccc4c(c3)OCCO4)CC2)c1 | 2.48 |
| CCOC(=O)C1=CN(c2cccc(F)c2)C=C(C(=O)OCC)C1c1cc(OC)c(O)c([N+](=O)[O-])c1 | -3.91 |
| COc1ccc(-n2ncc3c2CC(C)(C)CC3NC(=O)Cc2nonc2C)cc1 (stereo not drawn) | 3.4 |
| Cc1nc(CC(=O)N2CCN(S(=O)(=O)c3ccccc3C#N)CC2)cs1 | 10.3 |
| CSCCC(NC(=O)c1ccccc1Cl)C(=O)NC1CCN(Cc2ccccc2)CC1 (stereo not drawn) | -50.1 |
| Cn1cnnc1SC(C(=O)Nc1cc(Cl)cc(Cl)c1)c1ccccc1 (stereo not drawn) | 20.9 |
| COc1ccc(-c2ccnc3nc(-n4cccc4)nn23)cc1 | -14.7 |

| Structure (SMILES) | hERG current change (%, negative = inhibition) at 10uM [%] |
| --- | --- |
| Cc1ccccc1C(=O)NC(NC(=S)Nc1ccc(S(N)(=O)=O)cc1)C(Cl)(Cl)Cl (stereo not drawn) | 19.3 |
| Cc1cc(C)cc(NC(=O)NCC(O)COc2ccc([N+](=O)[O-])cc2)c1 (stereo not drawn) | -42.3 |
| CCCn1c(NC(=O)c2cccc(S(=O)(=O)N3CCCC3)c2)nc2ccccc21 | -28.8 |
| CCN(CC)CCn1c(=N)n(CC(O)c2ccc(OC)c(OC)c2)c2ccccc21.Cl (stereo not drawn) | 14.4 |
| CCOC(=O)CNC(=O)/C(=C\c1ccc(F)cc1)NC(=O)c1ccccc1 | -26.4 |
| CC1CC(C)CN(S(=O)(=O)c2ccc3c(c2)oc(=O)n3CC(=O)N(C)Cc2ccccc2)C1 (stereo not drawn) | 7.04 |
| O=C(/C=C/c1ccc(Cl)c(Cl)c1)N1CCOCC1 | -1.3 |
| CCc1ccc2[nH]c(=O)c(CN(CCN(C)C)C(=O)Nc3ccccc3OC)cc2c1 | -64.7 |
| COc1ccccc1OCC(=O)N1CCCC(N2CCN(c3ccc(F)cc3)CC2)C1 (stereo not drawn) | -52.9 |
| O=C(Nc1ccc(Cl)cc1)N1CCOCC1 | 13.8 |
| CC(C)CNC(CC(=O)Nc1cccc([N+](=O)[O-])c1)C(=O)O (stereo not drawn) | -1.01 |
| O=c1cccc2n1C[C@@H]1C[C@@H]2CN(CC(O)c2ccc([N+](=O)[O-])cc2)C1 (stereo partly drawn) | -49 |
| COc1cc(OC)c(OC)cc1CN1CCCC(C(=O)N2CCCCC2)C1.O=C(O)C(=O)O (stereo not drawn) | -1.45 |
| COc1cccc2sc(N(CCN(C)C)C(=O)c3ccc4c(c3)CCCC4)nc12.Cl | -66.7 |
| C=C1C(=O)[C@@]23[C@H](O)C[C@@H]4C(C)(C)CC[C@H](O)[C@]4(C)[C@@H]2C[C@H](O)[C@@H]1[C@H]3O | -0.141 |
| Nc1cccc(-n2cccc2)c1 | 18.5 |
| COc1ccc(NC(=O)c2ccc(COc3ccccc3Br)o2)c(OC)c1 | 10.5 |
| CCN1CCN(c2c(C(=O)c3ccc(OC)cc3)cnc3ccccc23)CC1 | -80.3 |
| CCc1ccc(OCc2nnc(SCC(=O)NCc3ccco3)o2)cc1 | -55.2 |
| COc1ccc(C(OCC(O)CN2CCC(O)CC2)c2ccc(OC)cc2)cc1 (stereo not drawn) | -48 |
| COc1cc(OC)c(OC)cc1CN1CCN(Cc2ccc(SC)cc2)CC1.O=C(O)C(=O)O | -61.5 |
